# In PubChem BioAssay AID624273 (Broad Institute, 2012):
# The whole screen tested about 1,000 compounds, of which about 230 (23%) were called active. Roughly 1% stayed inconclusive and do not appear here. How the calls were made is not given here. The list shows a part of the results. Entries with a potency or affinity are not part of this list.
# Target: Long-chain-fatty-acid--AMP ligase FadD28 (Mycobacterium tuberculosis (strain ATCC 25618 / H37Rv)) (UniProt P9WQ59)
# Assay: inhibitors of FadD28 bisubstrate probe binding, dose response, biochemical, fluorescence polarization, cherry-pick (AID 624273)
# Conditions: series mostly up to 50 µM
# Sequence of Long-chain-fatty-acid--AMP ligase FadD28 (Mycobacterium tuberculosis (strain ATCC 25618 / H37Rv)) (P9WQ59 whole entry, looked up): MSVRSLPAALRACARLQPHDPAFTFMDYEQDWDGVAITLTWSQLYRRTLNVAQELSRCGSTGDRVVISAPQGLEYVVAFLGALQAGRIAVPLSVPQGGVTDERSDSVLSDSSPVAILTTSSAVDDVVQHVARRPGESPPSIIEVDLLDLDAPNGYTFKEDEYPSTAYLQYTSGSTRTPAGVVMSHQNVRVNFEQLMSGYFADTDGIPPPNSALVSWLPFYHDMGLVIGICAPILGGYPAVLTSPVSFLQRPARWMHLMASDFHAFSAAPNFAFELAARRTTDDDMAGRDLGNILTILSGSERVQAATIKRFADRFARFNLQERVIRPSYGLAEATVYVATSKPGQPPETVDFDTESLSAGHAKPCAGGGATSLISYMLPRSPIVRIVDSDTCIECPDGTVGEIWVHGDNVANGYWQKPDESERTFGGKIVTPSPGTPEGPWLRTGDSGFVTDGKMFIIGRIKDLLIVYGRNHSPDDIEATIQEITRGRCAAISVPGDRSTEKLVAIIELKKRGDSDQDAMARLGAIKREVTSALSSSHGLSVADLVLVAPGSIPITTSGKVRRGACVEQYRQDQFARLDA
row,SMILES,outcome
1,O=C1NC(=S)S/C1=C\c1cc2ccccc2nc1N1CCCCC1,inactive
2,COc1ccc(/C=C2/C(=O)N(Cc3ccco3)C(=O)N(C(C)C)C2=O)cc1,inactive
3,CC1CC(C)CN(CCCNC(=O)Cn2cccc2C(=O)c2ccccc2)C1 (stereo not drawn),inactive
4,CC(=O)c1ccc(C(=O)N2CCCC(Nc3ccccc3)C2)s1 (stereo not drawn),inactive
5,O=C(c1ccc2nc(Cc3cccc(Cl)c3)oc2c1)N1CCC(O)CC1,inactive
6,CCOC(=O)Nc1cc(N)ncn1,inactive
7,COc1ccc(CCNC(=O)C(=O)NCCCN2CCOCC2)cc1,inactive
8,CCN(CC)c1ccc(/C=c2\sc3nnc(-c4ccccc4Cl)n3c2=O)cc1,inactive
9,Cc1ccc(S(=O)(=O)N2CCC(NC(=O)c3cccc(F)c3)CC2)cc1,inactive
10,CCC1(C)Cc2ccccc2-c2nc(NCCO)[nH]c(=O)c21 (stereo not drawn),inactive
11,COCC(=O)/C=C1\Sc2ccccc2N1C,inactive
12,O=Cc1ccc(C(=O)OCC(=O)NC(=O)Nc2ccccc2F)cc1,inactive
13,COc1cccc(-c2nc3ccc(C(=O)NC(C)Cc4cccnc4)cc3o2)c1 (stereo not drawn),inactive
14,Cc1ccc(OCC(=O)Nc2ccncc2)cc1,inactive
15,Cc1ccc2nc(SCC(=O)Nc3ccc(C(N)=O)cc3)[nH]c2c1,inactive
16,O=S(=O)(c1ccc(N2CCC(c3ccc(Cl)cc3)=N2)cc1)N(CCO)CCO,inactive
17,NC(N)=NS(=O)(=O)c1ccc(NC(=S)NC(=O)/C=C/c2ccc(F)cc2)cc1,inactive
18,Cc1noc(NS(=O)(=O)c2ccc(NC(=O)/C=C/c3ccc(Br)cc3)cc2)c1C,inactive
19,CCOc1ccc(N(C(C)C(=O)Nc2cccnc2)S(C)(=O)=O)cc1 (stereo not drawn),inactive
20,COc1ccc(C2=NOC(C)(c3nnc(-c4ccccc4)o3)C2)cc1 (stereo not drawn),inactive
21,O=S(=O)(c1ccc(Nc2ccc(-c3ccc4c(c3)OCCO4)nn2)cc1)N1CCCC1,inactive
22,Cc1cc(-c2ccc(C)c(S(=O)(=O)Nc3ccc(S(N)(=O)=O)cc3)c2)on1,inactive
23,Cc1ccccc1C(=O)OCCN(C)Cc1ccccc1,inactive

row,SMILES,outcome
1,COC(=O)C1=C(C)N(CCc2c[nH]c3ccccc23)C(=O)C1,inactive
2,CC(C)(C)c1ccc(OCCC(=O)Nc2cccc(S(=O)(=O)N3CCCC3)c2)cc1,inactive
3,COC(=O)c1cn(NC(=O)c2ccc([N+](=O)[O-])c(C)c2)c(=O)c2ccccc12,inactive
4,N#CC(=C=[N-])C1=C(C#N)C(c2ccccc2F)C([n+]2ccccc2)C(O)(C2CC2)N1 (stereo not drawn),inactive
5,COc1ccccc1C/C(N)=N/OC(=O)c1cccs1,inactive
6,COc1ccc(OC)c(NC(=O)CN2C(=O)C(C)N(c3ccc(C)cc3)C2=O)c1 (stereo not drawn),inactive
7,Cc1ccc(S(=O)(=O)Nc2cccc3c2O[C@@H](CN(C)C(=O)Nc2ccc4c(c2)OCO4)[C@H](C)CN([C@@H](C)CO)C3=O)cc1,inactive
8,CCCc1cc(=O)[nH]c(SCc2ccc(C#N)cc2)n1,inactive
9,COc1ccccc1-c1cnc(C(O)c2cc(C)c(OC)c(C)c2)[nH]1 (stereo not drawn),inactive
10,O=C(NNC(=O)C1CC1)Nc1ccc(Cl)cc1,inactive
11,O=C(NCCN1CCN(c2ccccc2F)CC1)c1cccn2c(=O)c3ccccc3nc12,inactive
12,CCOc1ccc(OCCNC2CCCC2)cc1,inactive
13,CC(C)(C)C1CCc2c(sc(NC(=O)C3CCCO3)c2C(N)=O)C1 (stereo not drawn),inactive
14,O=C(O)Cn1c(CCS(=O)(=O)c2ccc(Br)cc2)nc2ccccc21,inactive
15,COc1ccc(-c2cc(C(F)(F)F)c3c(=O)n(-c4ccccc4)[nH]c3n2)cc1,inactive
16,O=C(CSc1ccc(Cl)cc1)NC1=NN(c2ccccc2)C(=O)C1,inactive
17,C[C@@H]1CN([C@H](C)CO)C(=O)c2cc(NC(=O)Nc3ccc(C(F)(F)F)cc3)ccc2O[C@H]1CN(C)S(=O)(=O)c1ccccc1,inactive
18,N#CCCN(CCC#N)C(=O)C1c2ccccc2Oc2ccccc21,inactive
19,CCCCCCn1cc(C(=O)O)c(=O)c2cc(F)c(N3CCN(C)CC3)cc21,inactive
20,O=C(NNC(=O)C1CC=CCC1)c1ccccc1Cl (stereo not drawn),inactive
21,COc1ccc(CCNC(=O)CSc2nc3[nH]ncc3c(=O)n2-c2ccc(Cl)cc2Cl)cc1OC,inactive
22,O=C(CSc1nnc(CNc2ccc(Cl)cc2)o1)Nc1nc2c(s1)CCCC2,inactive
23,COCC(C)N=Cc1c(O)[nH]c2ccccc12 (stereo not drawn),inactive

row,SMILES,outcome
1,CC1=C(C(=O)OCCCBr)C(c2ccc3c(c2)OCO3)NC(=O)N1 (stereo not drawn),inactive
2,CN1CC(C(=O)c2ccc(Cl)cc2)C(c2ccc(N(C)C)cc2)C1 (stereo not drawn),inactive
3,CC(=O)Oc1ccc(-c2nc(-c3cccnc3)no2)cc1,inactive
4,COc1ncnc(-c2ccccc2)c1-c1ccccc1,inactive
5,COCC(=O)Nc1ccc(Br)cc1C,inactive
6,COc1ccc(C(=O)Nc2ccncc2)cc1OC,inactive
7,COc1cc(/C=N/n2c(COc3ccccc3)n[nH]c2=S)cc(OC)c1OC(C)=O,inactive
8,O=C(CN1C(=O)/C(=C/c2ccco2)SC1=S)NC1CCS(=O)(=O)C1 (stereo not drawn),inactive
9,COc1ccc(/C=C2\SC(=O)N(CC(=O)Nc3ccccc3O)C2=O)cc1OC,inactive
10,O=C(NCCS(=O)(=O)N1CCN(c2cccc(Cl)c2)CC1)c1cc(=O)c2ccccc2o1,inactive
11,COc1cc2cc(C(N)=O)c(N)nc2cc1OC,inactive
12,Cc1nc(-c2cccs2)ccc1C(=O)O,inactive
13,O=[N+]([O-])c1cccc(/C=N/n2c(C3CCCCC3)n[nH]c2=S)c1,inactive
14,COCCCNC(=S)N/N=C/c1cccc(OC)c1O,inactive
15,CC1CCN(S(=O)(=O)c2ccc(C(=O)Nc3nnc(C4=COCCO4)o3)cc2)CC1,inactive
16,O=C(COC(=O)c1cccc(S(=O)(=O)N2CCCC2)c1)Nc1cccc(Br)c1,inactive
17,CCN(CC)S(=O)(=O)c1ccc(NC(=O)COC(=O)c2ccc(Br)o2)cc1,inactive
18,O=C(CSc1nnnn1-c1ccccc1)Nc1nsc(-c2ccc(Cl)cc2)n1,inactive
19,Cc1cc(S(=O)(=O)N(Cc2cccs2)Cc2ccccc2F)ccc1-n1cnnn1,inactive
20,CCNS(=O)(=O)c1cc(OC)c(Cl)cc1OC,inactive
21,O=C(Nc1nc(COc2ccccc2)cs1)c1ccccc1F,inactive
22,COc1ccc(CNC(=O)CN(Cc2ccc(OC)cc2)C(=O)CCC(=O)Nc2nccs2)cc1,inactive
